Assay results as given in PubChem BioAssay (NCI).
The panel holds about 79,000 compounds, 15% with a hit somewhere; the sample as a whole holds those more often. Calls of active or inactive are those of the source. No stated cut-off is given here; in the data, active means growth inhibition above about 70%; inactive means the rest.

What was measured:
[1] = NCI Yeast Anticancer Drug Screen. Data for the rad50 strain (AID 155);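 further: 0% = growth of vehicle-only cultures of the same strain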; settings: S. cerevisiae rad50 strain growth inhibition, stronger effect = higher value
Method in brief: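 Relative growth inhibition (compound vs vehicle) was measured in yeast with a defined repair-gene alteration.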

[2] = NCI Yeast Anticancer Drug Screen. Data for the mec2-1 strain (AID 157); settings: S. cerevisiae mec2-1 strain, stronger effect = higher value
Method in brief: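 Each compound was tested on mec2-1 yeast, a strain altered in DNA damage repair or cell cycle control. Growth inhibition is reported relative to vehicle.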

[3] = NCI Yeast Anticancer Drug Screen. Data for the sgs1 mgt1 strain (AID 161);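 further: 0% = growth of cultures given vehicle only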; settings: S. cerevisiae sgs1 mgt1 strain, stronger effect = higher value
Method in brief: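 Test agents were incubated with a DNA-repair-mutant yeast strain. Growth was then read and compared against vehicle-treated controls.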

[4] = NCI Yeast Anticancer Drug Screen. Data for the cln2 rad14 strain (AID 165);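 further: 0% = growth equal to vehicle treated cultures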; settings: S. cerevisiae cln2 rad14 strain, stronger effect = higher value
Method in brief: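 Test compounds were added to cln2 rad14 yeast cultures; inhibition of growth was then determined by comparison with vehicle treatment.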

[5] = NCI Yeast Anticancer Drug Screen. Data for the bub3 strain (AID 167); settings: S. cerevisiae bub3 mutant strain, stronger effect = higher value
Method in brief: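 Screening used yeast with an engineered genetic alteration affecting cell cycle control. Compound-exposed cultures were compared with vehicle cultures, and reduced growth was taken as inhibition.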

[6] = NCI Yeast Anticancer Drug Screen. Data for the mlh1 rad18 strain (AID 175); settings: S. cerevisiae mlh1 rad18 strain growth inhibition, stronger effect = higher value
Method in brief: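 Inhibition values reflect reduced growth of mutant yeast versus vehicle-treated controls following compound exposure; the mutations affect DNA damage repair.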

[7] = at 5.0 µM (retest, dose inferred, filed as 0.5)
[8] = at 50.0 µM (retest, dose inferred, filed as 5.0)

Measured: growth inhibition

C=Nc1ccc2ccccc2c1Cc1c(O)ccc2ccccc12
active: [1]; [8] 99% | [1]; at 50.0 µM 97.2% | [2]; [8] 99% | [2]; at 50.0 µM 97.2% | [3]; [8] 99% | [3]; at 50.0 µM 97.4% | [4]; [8] 99% | [4]; at 50.0 µM 96.5% | [5]; [8] 99% | [5]; at 50.0 µM 97.5% | [6]; [8] 99% | [6]; at 50.0 µM 96.7%
inactive: [1]; [7] 7% | [2]; [7] 12% | [3]; [7] 8% | [4]; [7] -8% | [5]; [7] 1% | [6]; [7] 11%

CN1CCC(/C=C/c2cccc3ccccc23)CN1 (configuration not stated) (tested in a mixture with another compound)
inactive: [1]; [7] 1% | [2]; [7] 18% | [3]; [7] -1% | [4]; [7] 3% | [4]; [8] 27% | [4]; at 50.0 µM 23.2% | [5]; [7] -4% | [5]; [8] 52% | [5]; at 50.0 µM 35.9% | [6]; [7] -1%
active: [1]; [8] 93% | [1]; at 50.0 µM 71.5% | [2]; [8] 71% | [2]; at 50.0 µM 71.3% | [3]; [8] 91% | [3]; at 50.0 µM 79.3% | [6]; [8] 95% | [6]; at 50.0 µM 81.3%

O=C(O)/C=C/C(=O)Nc1cc2c(cc1Br)-c1ccccc1C2Br (configuration not stated)
active: [1]; [8] 77% | [5]; [8] 71% | [6]; [8] 81%
inactive: [1]; [7] 8% | [1]; at 50.0 µM 9.15% | [2]; [7] 1% | [2]; [8] 38% | [2]; at 50.0 µM 40.9% | [3]; [7] 3% | [3]; [8] 69% | [3]; at 50.0 µM 7.45% | [4]; [7] -1% | [4]; [8] 27% | [4]; at 50.0 µM 38.1% | [5]; [7] -12% | [5]; at 50.0 µM -3.8% | [6]; [7] 4% | [6]; at 50.0 µM 11.2%

CCOC(=O)c1ccc(NC(=O)O/N=C(/Cl)CCl)cc1
inactive: [1]; [7] -14% | [1]; at 50.0 µM 41.2% | [2]; [7] -5% | [3]; [7] -22% | [3]; [8] 50% | [3]; at 50.0 µM 55.3% | [4]; [7] -10% | [4]; at 50.0 µM 57.2% | [5]; [7] -16% | [5]; [8] 43% | [6]; [7] -5% | [6]; at 50.0 µM 69%
active: [1]; [8] 99% | [2]; [8] 95% | [2]; at 50.0 µM 83.8% | [4]; [8] 78% | [5]; at 50.0 µM 73.5% | [6]; [8] 79%

NC(N)=NS(=O)(=O)c1ccc(N=Cc2c3ccccc3nc3cc(Cl)ccc23)cc1
active: [1]; at 50.0 µM 95.1% | [2]; at 50.0 µM 93% | [3]; at 50.0 µM 96.2% | [4]; at 50.0 µM 91.5% | [6]; at 50.0 µM 97%
inactive: [1]; [7] 5% | [1]; [8] -4% | [2]; [7] 11% | [2]; [8] -2% | [3]; [7] 4% | [3]; [8] -5% | [4]; [7] -5% | [4]; [8] -3% | [5]; [7] 10% | [5]; [8] 0% | [5]; at 50.0 µM 26.5% | [6]; [7] 6% | [6]; [8] -2%

CC(NC(=O)C(NC(=O)C(NC(=O)C(F)(F)F)C(C)C)C(C)C)C(=O)Oc1c(Cl)c(Cl)c(Cl)c(Cl)c1Cl (configuration not stated)
inactive: [1]; [7] 5% | [1]; at 50.0 µM 59% | [2]; [7] 6% | [2]; [8] 62% | [3]; [7] 21% | [4]; [7] 10% | [4]; [8] 68% | [5]; [7] -20% | [5]; [8] 65% | [6]; [7] 28%
active: [1]; [8] 70% | [2]; at 50.0 µM 86.7% | [3]; [8] 80% | [3]; at 50.0 µM 82.9% | [4]; at 50.0 µM 77.7% | [5]; at 50.0 µM 85.6% | [6]; [8] 83% | [6]; at 50.0 µM 78.7%

CCOC1(OCC)Cc2nc3ccccc3cc21
active: [1]; [8] 94% | [1]; at 50.0 µM 96.7% | [2]; [8] 96% | [2]; at 50.0 µM 96.8% | [3]; [8] 96% | [3]; at 50.0 µM 95.5% | [4]; [8] 91% | [4]; at 50.0 µM 92.5% | [5]; [8] 93% | [5]; at 50.0 µM 96.7% | [6]; [8] 95% | [6]; at 50.0 µM 97.2%
inactive: [1]; [7] 4% | [2]; [7] -2% | [3]; [7] 2% | [4]; [7] 0% | [5]; [7] -2% | [6]; [7] 3%

CC1C/C(=C\c2ccc(O)c(O)c2)C(=O)/C(=C/c2ccc(O)c(O)c2)C1 (configuration not stated)
active: [1]; [8] 71% | [6]; [8] 84%
inactive: [1]; [7] 22% | [1]; at 50.0 µM 52.4% | [2]; [7] 20% | [2]; [8] 67% | [2]; at 50.0 µM 32.3% | [3]; [7] 17% | [3]; [8] 66% | [3]; at 50.0 µM 47.5% | [4]; [7] 7% | [4]; [8] 65% | [4]; at 50.0 µM 41% | [5]; [7] 16% | [5]; [8] 67% | [5]; at 50.0 µM 19.9% | [6]; [7] 27% | [6]; at 50.0 µM 21.6%

Oc1ccc(Br)cc1C=Nc1c(NC2CCCCC2)oc2ccc(Br)cc12
inactive: [1]; [7] -4% | [1]; [8] 9% | [1]; at 50.0 µM -9.35% | [2]; [7] 3% | [2]; [8] -2% | [2]; at 50.0 µM 39.4% | [3]; [7] 11% | [3]; [8] 22% | [3]; at 50.0 µM 41.8% | [4]; [7] -18% | [4]; [8] 0% | [4]; at 50.0 µM 37% | [5]; [7] -12% | [5]; [8] 43% | [5]; at 50.0 µM 53.4% | [6]; [7] -4% | [6]; [8] 29% | [6]; at 50.0 µM 50.5%
